The source of these data is PubChem BioAssay (NCATS).

A number with no mark means an inactive call. Inconclusive results are not listed. Active and inactive are the calls of the source. Unless noted, the call rests on the fitted dose curve; in most records, active means well fitted curve in the direction sought with a large enough effect; inconclusive means small, poorly fitted or top-dose-only effect, or another doubt; inactive means no such curve, though single readings can be large; an effect the other way counts as inactive or inconclusive.

In assay [1] the target is Lysosomal acid glucosylceramidase (Homo sapiens) (UniProt P04062). Nature of the assay: Glucocerebrosidase-p2 (AID 348; in the data active means potency below about 10 µM; further: potency means the concentration at half of the fitted maximal effect). The note with it: purified GBA, blue fluorogenic substrate, 40 min. The method, boiled down: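 Compounds titrated from 0.6 nM upwards against 0.2 nM enzyme in pH 5.9 citric acid/KH2PO4, taurocholate, tween-20; blue fluorogenic substrate 80 uM, 40 min room temperature, stopped and read Ex 365/Em 440 for AC50.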

Assay [2] can be described thus: AP1 Signaling Pathway (AID 357; active means well fitted curve in either direction with a large enough effect, not every such curve was filed as active;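 further: ME-180 reporter cells stimulated with EGF at its EC50 level; on the % scale 0 is the no-effect control and ±100 the full control effect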). The following applies: ME-180 AP-1-bla reporter, EGF-induced, beta-lactamase ratio, 5 h; at 7.69 µM (top of the series) unless noted. The method, boiled down: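 In this screen, ME-180 cells in Opti-MEM with 0.5% dialyzed FBS received EC50 EGF and compound titrations for 5 h. AP-1 reporter beta-lactamase was detected via CCF4 ratio, giving AC50 for positive and negative modulators.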

Assay [3] addresses Cytochrome P450 1A2 (Homo sapiens) (UniProt P05177). Nature of the assay: p450-cyp1a2 (AID 410; calls by dose curve; further: potency means the concentration at half of the fitted maximal effect). The following applies: recombinant CYP1A2, luciferin-ME demethylation, luminescence; series mostly up to 57 µM. The method, boiled down: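 20nM CYP1A2 with 100uM Luciferin-ME (at Km) in 100mM KPO4; compound preincubated 10 min, NADPH regeneration added, 60 min at room temperature. Luciferin quantified by luminescence after detection reagent; normalized to 57 uM furafylline.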

The nature of assay [4]: Stat Signaling Pathway (AID 446; active means well fitted curve in either direction with a large enough effect, not every such curve was filed as active;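 further: ME-180 cervical cancer cells given 40 pM IL-6 alongside compound; SIE-controlled beta-lactamase reporter measured as 460/530 nm FRET emission ratio; on the % scale 0 is the no-effect control and ±100 the full control effect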). The following applies: ME-180 (cervical carcinoma) SIE beta-lactamase reporter, IL-6 stimulated, 5 h; at 7.69 µM (top of the series) unless noted. The essentials: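 IL-6/STAT signaling read in ME-180 cells via an SIE beta-lactamase reporter. Stimulus was 40 pM IL-6 (its AC50) for 5 hrs, so both activation and inhibition register.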
For assay [5], the target named is Glucocorticoid receptor (Homo sapiens) (UniProt P04150). Nature of the assay: GR-GFP Redistribution (AID 450;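 active means compounds whose dose series gives a full or clear partial fitted curve of increased nuclear translocation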; further: potency means the concentration at half of the fitted maximal effect). The note with it: U2OS GR-GFP nuclear translocation, laser cytometry, 2 h.
The target is the same in assay [6]. Nature of the assay: GR-EFC Redistribution (AID 451; calls by dose curve; further: potency means the concentration at half of the fitted maximal effect). The following applies: CHO-K1 GR-EFC translocation, beta-gal luminescence, 2 h. The essentials: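 Translocation of GR-ED fusion to nuclear EA restores b-gal, read by luminescence after 1 h room-temperature detection. Engineered CHO-K1 biosensor cells, 1,000/well, exposed 2 h at 37 C to titrations up to 46 uM final.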

Assay [7] deals with Mitogen-activated protein kinase 10 (Mus musculus) (UniProt Q61831). Put plainly: JNK3 AlphaScreen Assay (AID 530; active means well fitted curve in either direction with a large enough effect, not every such curve was filed as active;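 further: kinase came from lysate of stimulated human HepG2 cells; signal reports phosphorylation of biotinylated GST-cJun 1-79 at Ser73 with 10 µM ATP; on the % scale 0 is the no-effect control and ±100 the full control effect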). The note with it: JNK3 lysate, c-Jun phosphorylation; series mostly up to 57.1 µM. The method, boiled down: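 Compound titrations were preincubated 15 minutes at room temperature with substrate, antibody and pre-activated JNK3-containing HepG2 lysate. Reactions were started with 10 uM ATP and stopped with EDTA-containing bead buffer for AlphaScreen detection.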
In general terms: Bead proximity is the source of the signal in Alpha formats.

In assay [8] the target is 3',5'-cyclic-AMP phosphodiesterase 4B (Homo sapiens) (UniProt Q07343). Put plainly: qHTS Assay for Inhibitors of PDE-IV (AID 607; active means well fitted activation curve with a large enough effect in the main read-out, with a control signal flat, not every such curve was filed as active; further: % of control where 0% means no effect). The following applies: HEK293 ACTOne CNG channel cells, membrane potential fluorescence; series mostly up to 22.9 µM. The essentials:
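Live HEK293 cells with a modified cyclic nucleotide-gated (CNG) channel report intracellular cAMP via membrane-potential dye fluorescence (ex 535/em 590 nm). Endogenous PDE-IV was targeted. Compounds were tested at up to 22.9 uM final; RO 20-1724 100 uM served as control.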
For orientation: Quantitative high-throughput screening tests each substance at several concentrations.

Assay [9] has as its target Cytochrome P450 3A4 (Homo sapiens) (UniProt P08684). Nature of the assay: qHTS Assay for Activators of Cytochrome P450 3A4 (AID 885). Further: nearly all actives have a fitted effect of over 65% in size. The following applies: recombinant CYP3A4, Luciferin-PPXE luminescence, 60 min; series mostly up to 57.1 µM. The essentials: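 Quantitative HTS format: compounds preincubated with 20nM human CYP3A4 and Luciferin-PPXE substrate at KM, reaction started by NADPH regeneration, stopped after 60 min, luciferase luminescence read 20 min later.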

For assay [10], the target named is Dual specificity protein kinase CLK4 (Homo sapiens) (UniProt Q9HAZ1). Put plainly: qHTS Assay for Inhibitors of CDC-like Kinase 4 (Kinase-Glo Assay) (AID 1770). Further: nearly all actives have a fitted effect of over 65% in size. Further: potency means the concentration at half of the fitted maximal effect. The following applies: recombinant Clk4, Kinase-Glo ATP depletion luminescence; series mostly up to 66.7 µM. The method, boiled down:
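25 nM Clk4 with 100 uM RS repeat peptide and 1 uM ATP (final) in Tris pH7.5, 10 mM MgCl2, 4.5 h at room temperature. Remaining ATP measured by Kinase-Glo luciferase luminescence.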

Assay [11] shares this target. Nature of the assay: qHTS Assay for Inhibitors of CDC-like Kinase 4 (ADP-Glo Assay) (AID 1771). Further: nearly all actives have a fitted effect of over 70% in size. Further: potency means the concentration at half of the fitted maximal effect. The note with it: recombinant CLK4, ADP-Glo luminescence; series mostly up to 80 µM. The method, boiled down:
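25 nM Clk4 with 100 uM RS repeat peptide and 1 uM ATP (final) in buffer with 2 mM MgCl2, 0.5 mM EGTA, 2.5 mM DTT, 0.01% Triton X-100; 1 h at room temperature; ADP-Glo luminescence for ADP formed.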

Assay [12] shares this target. Put plainly: qHTS Assay for Inhibitors of CDC-like Kinase 4 (ADP-FP Assay) (AID 1795).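 Further: recombinant human CLK4 phosphorylating RS repeat peptide at 1 µM ATP; on the % scale 0 is the no-effect control and ±100 the full control effect; nearly all actives have a fitted effect of over 60% in size.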 The following applies: Transcreener ADP fluorescence polarization; series mostly up to 50 µM. The method, boiled down:
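Recombinant Clk4 (6.25 nM) phosphorylated 100 uM RS repeat peptide with 1 uM ATP in 25 mM Tris pH 7.5, 10 mM MgCl2, 0.5 mM EGTA, 2.5 mM DTT, 0.01% Triton X-100 for 1 h. ADP was detected by Transcreener ADP2 competitive fluorescence polarization after 30 min at room temperature.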

Assay [13] deals with Ubiquitin carboxyl-terminal hydrolase 1 (Homo sapiens) (UniProt O94782). Nature of the assay: Inhibitors of USP1/UAF1: Pilot qHTS (AID 504865).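 Further: rhodamine fluorescence freed from ubiquitin-rhodamine substrate followed over time; top concentration of the series differs between compounds; on the % scale 0 is the no-effect control and ±100 the full control effect; nearly all actives have a fitted effect of over 35% in size.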 The following applies: purified USP1/UAF1, Ub-rhodamine cleavage fluorescence; series mostly up to 54.9 µM. The essentials: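 USP1/UAF1 complex at 1 nM preincubated 15 min at room temperature with compound, then Ub-Rho substrate added at 150 nM final. Fluorescence (480/540 nm) read kinetically in 50 mM HEPES pH 7.8, 0.5 mM EDTA, 1 mM TCEP, 0.1 mg/ml BSA, 0.01% Tween-20.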

Assay [14] can be described thus: Primary qHTS for small molecule stabilizers of the endoplasmic reticulum resident proteome: Secreted ER Calcium Modulated Protein (SERCaMP) assay (AID 1508630). Further: on the % scale 0 is the no-effect control and ±100 the full control effect. The following applies: SH-SY5Y GLuc-SERCaMP (Gaussia luciferase released on ER calcium loss) secretion, thapsigargin, luminescence; series mostly up to 38.4 µM. The method, boiled down:
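GLuc-SERCaMP-expressing SH-SY5Y cells, pretreated 16 h with compound, are challenged with thapsigargin to empty ER calcium stores; after 4 h, coelenterazine is added directly to the medium and luminescence is imaged.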

Assay [15] can be described thus: NFAT Signaling Pathway (AID 444; active means well fitted curve in either direction with a large enough effect, not every such curve was filed as active). The following applies: Jurkat NFAT-bla M1, carbachol, beta-lactamase ratio, 5 h; at 7.69 µM (top of the series) unless noted. The method, boiled down:
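Read-out: CCF4 FRET ratio (460 nm/530 nm) after 1 h RT dye loading, used for %activity and AC50 from titration series. Cells: Jurkat NFAT-β-lactamase/M1 line, treated with compound plus 1 uM carbachol for 5 h, 37 °C.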

The target in assay [16] is Cytochrome P450 2C19 (Homo sapiens) (UniProt P33261). Put plainly: qHTS Assay for Inhibitors and Substrates of Cytochrome P450 2C19 (AID 899). Further: potency means the concentration at half of the fitted maximal effect; nearly all actives have a fitted effect of over 60% in size. The following applies: recombinant CYP2C19, luciferin-H EGE luminescence; series mostly up to 57.1 µM. The essentials:
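Reactions contain 5nM enzyme, 10uM Luciferin-H EGE (KM) and 50mM KPO4; compound preincubates 10 min at 37C, NADPH regeneration starts turnover for 60 min. Luminescence after detection reagent gives activity.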

Glucocorticoid receptor (Homo sapiens), sequence (P04150 whole entry, looked up, the tested form may be a part): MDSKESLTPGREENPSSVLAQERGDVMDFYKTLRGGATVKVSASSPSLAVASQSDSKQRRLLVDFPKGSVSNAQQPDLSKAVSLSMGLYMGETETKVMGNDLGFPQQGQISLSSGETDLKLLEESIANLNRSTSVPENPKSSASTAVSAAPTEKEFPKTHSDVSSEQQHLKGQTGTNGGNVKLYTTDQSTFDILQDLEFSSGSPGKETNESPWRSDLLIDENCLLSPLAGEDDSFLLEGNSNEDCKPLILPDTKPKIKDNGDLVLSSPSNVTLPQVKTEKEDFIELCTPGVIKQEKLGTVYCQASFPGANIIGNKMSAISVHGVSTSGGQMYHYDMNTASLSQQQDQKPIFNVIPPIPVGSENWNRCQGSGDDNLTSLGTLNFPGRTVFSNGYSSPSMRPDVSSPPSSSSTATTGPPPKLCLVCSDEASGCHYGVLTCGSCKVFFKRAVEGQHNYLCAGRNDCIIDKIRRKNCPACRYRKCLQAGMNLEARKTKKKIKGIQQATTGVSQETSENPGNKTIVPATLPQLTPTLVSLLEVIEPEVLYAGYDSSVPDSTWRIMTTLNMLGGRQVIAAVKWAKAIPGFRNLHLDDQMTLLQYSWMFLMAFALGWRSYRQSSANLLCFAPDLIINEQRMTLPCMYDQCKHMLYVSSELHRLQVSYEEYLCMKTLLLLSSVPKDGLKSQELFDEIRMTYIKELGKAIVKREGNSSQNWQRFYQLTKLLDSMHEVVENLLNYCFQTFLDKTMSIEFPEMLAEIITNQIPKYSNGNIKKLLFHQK
Dual specificity protein kinase CLK4 (Homo sapiens), sequence (Q9HAZ1 whole entry, looked up): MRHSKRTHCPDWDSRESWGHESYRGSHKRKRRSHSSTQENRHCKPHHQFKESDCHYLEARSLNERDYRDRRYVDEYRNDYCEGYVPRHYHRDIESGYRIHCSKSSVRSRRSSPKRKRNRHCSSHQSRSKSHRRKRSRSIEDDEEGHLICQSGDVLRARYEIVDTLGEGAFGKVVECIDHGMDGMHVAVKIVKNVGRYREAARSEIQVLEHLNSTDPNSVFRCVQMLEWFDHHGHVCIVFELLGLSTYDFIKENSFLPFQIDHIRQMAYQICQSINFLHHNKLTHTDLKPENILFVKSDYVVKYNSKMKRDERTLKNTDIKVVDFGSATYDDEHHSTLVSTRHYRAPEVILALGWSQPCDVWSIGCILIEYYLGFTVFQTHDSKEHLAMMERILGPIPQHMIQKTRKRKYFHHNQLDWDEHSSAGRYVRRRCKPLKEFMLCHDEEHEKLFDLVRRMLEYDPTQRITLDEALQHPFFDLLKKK
Lysosomal acid glucosylceramidase (Homo sapiens), sequence (P04062 whole entry, looked up): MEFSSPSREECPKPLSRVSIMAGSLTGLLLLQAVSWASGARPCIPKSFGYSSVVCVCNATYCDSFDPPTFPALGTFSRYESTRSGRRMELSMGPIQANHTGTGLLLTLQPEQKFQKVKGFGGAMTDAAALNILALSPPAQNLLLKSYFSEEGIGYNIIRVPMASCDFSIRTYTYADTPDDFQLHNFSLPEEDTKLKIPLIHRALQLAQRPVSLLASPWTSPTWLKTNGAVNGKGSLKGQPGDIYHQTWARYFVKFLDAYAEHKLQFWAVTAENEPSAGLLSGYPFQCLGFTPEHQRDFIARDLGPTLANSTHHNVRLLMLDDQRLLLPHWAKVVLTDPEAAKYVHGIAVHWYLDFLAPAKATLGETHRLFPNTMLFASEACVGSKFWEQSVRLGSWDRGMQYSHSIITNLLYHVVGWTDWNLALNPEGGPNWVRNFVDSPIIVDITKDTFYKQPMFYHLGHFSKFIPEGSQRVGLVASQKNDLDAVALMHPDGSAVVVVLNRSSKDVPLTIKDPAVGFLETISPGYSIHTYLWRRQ
3',5'-cyclic-AMP phosphodiesterase 4B (Homo sapiens), sequence (Q07343 whole entry, looked up): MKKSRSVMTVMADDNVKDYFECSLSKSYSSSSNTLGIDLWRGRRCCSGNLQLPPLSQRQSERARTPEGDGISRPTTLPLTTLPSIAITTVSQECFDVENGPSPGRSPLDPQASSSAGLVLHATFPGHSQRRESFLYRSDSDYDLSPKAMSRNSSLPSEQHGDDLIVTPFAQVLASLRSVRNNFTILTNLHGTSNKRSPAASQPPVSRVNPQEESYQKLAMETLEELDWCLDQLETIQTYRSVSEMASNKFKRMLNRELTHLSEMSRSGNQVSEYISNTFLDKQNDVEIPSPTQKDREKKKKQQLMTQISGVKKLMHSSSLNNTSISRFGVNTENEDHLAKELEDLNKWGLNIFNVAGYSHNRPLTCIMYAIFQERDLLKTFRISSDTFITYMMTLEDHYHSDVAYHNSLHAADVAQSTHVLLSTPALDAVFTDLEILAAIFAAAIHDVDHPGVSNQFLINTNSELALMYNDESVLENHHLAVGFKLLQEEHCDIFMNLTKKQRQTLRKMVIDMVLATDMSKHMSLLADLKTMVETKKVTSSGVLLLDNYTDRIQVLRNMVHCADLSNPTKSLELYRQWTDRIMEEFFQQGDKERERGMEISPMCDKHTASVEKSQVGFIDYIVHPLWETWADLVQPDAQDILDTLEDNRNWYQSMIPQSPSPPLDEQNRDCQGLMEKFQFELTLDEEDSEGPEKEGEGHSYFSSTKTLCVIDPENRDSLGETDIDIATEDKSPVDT
Ubiquitin carboxyl-terminal hydrolase 1 (Homo sapiens), sequence (O94782 whole entry, looked up): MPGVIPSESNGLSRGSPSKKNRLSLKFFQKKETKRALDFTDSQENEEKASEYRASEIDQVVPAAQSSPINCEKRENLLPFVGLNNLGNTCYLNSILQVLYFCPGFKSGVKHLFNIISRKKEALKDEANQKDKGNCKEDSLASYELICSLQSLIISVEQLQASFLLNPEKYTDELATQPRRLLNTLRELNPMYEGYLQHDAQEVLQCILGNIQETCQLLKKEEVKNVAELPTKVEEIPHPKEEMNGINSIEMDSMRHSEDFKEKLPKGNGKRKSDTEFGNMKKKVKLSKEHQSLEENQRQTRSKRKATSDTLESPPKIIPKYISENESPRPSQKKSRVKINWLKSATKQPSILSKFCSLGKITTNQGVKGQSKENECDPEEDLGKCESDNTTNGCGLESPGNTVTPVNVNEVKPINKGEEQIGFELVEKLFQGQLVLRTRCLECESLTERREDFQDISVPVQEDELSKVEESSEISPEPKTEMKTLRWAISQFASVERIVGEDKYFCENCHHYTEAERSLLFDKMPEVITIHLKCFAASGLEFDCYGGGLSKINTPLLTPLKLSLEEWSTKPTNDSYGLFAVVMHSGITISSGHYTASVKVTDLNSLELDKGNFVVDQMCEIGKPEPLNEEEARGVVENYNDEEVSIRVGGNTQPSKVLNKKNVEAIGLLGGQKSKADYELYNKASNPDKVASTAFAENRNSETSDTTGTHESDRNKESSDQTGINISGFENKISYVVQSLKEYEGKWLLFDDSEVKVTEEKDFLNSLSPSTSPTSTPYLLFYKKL
Cytochrome P450 2C19 (Homo sapiens), sequence (P33261 whole entry, looked up): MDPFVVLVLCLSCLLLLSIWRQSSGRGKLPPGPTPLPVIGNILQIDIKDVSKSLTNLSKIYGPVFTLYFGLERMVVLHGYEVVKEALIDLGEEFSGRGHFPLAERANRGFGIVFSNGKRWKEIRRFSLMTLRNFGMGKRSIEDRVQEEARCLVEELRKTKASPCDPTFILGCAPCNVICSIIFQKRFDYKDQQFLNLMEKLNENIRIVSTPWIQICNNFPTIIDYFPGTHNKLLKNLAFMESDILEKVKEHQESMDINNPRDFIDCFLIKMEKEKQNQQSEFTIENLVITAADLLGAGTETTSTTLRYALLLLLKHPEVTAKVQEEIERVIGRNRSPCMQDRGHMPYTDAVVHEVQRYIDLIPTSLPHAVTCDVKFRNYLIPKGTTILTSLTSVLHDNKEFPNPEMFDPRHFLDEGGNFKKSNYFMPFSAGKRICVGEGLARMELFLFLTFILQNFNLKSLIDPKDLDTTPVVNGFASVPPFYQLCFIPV
Cytochrome P450 1A2 (Homo sapiens), sequence (P05177 whole entry, looked up): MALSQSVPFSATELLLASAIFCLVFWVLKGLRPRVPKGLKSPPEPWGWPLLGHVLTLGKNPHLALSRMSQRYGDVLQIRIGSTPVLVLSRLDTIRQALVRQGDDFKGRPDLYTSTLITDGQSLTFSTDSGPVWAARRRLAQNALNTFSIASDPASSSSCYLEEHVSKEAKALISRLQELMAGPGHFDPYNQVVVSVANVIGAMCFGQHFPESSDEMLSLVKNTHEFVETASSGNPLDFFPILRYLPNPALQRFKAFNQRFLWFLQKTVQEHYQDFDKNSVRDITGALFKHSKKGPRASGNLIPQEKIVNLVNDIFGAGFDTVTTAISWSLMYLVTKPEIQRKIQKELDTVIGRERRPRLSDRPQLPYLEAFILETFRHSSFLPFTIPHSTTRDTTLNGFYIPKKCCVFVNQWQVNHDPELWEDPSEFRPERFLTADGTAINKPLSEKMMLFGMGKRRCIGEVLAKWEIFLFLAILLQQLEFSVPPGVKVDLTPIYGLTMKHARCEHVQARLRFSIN
Cytochrome P450 3A4 (Homo sapiens), sequence (P08684 whole entry, looked up): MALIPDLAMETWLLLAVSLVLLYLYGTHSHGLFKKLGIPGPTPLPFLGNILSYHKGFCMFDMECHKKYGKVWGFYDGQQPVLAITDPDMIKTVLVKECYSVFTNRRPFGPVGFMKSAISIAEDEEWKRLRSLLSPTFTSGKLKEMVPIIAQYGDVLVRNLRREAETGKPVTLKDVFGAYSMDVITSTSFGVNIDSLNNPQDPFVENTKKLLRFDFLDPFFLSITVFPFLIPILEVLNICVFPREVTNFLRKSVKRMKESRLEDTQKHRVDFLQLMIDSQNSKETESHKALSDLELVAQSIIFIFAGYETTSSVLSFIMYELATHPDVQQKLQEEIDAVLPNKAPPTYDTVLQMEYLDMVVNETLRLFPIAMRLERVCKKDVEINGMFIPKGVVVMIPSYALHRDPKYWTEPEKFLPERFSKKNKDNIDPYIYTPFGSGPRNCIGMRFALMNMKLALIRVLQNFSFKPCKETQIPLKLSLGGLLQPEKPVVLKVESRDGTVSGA

Turning to `O=c1c(-c2ccccc2)nc2cnc(N3CCOCC3)nc2n1C[C@H]1CCCO1`, the Potency in assay [1] is above 11.4 µM; in [3], 3.16 µM (active); in assay [5] it was above 9.22 µM; in assay [6] it was above 46 µM. The activity change, negative = inhibition in [2] is 17%. In addition, the activity, negative = inhibition in assay [4] was 20.8%. Also, the Potency entry in assay [7], in assay [8], in assay [9], in assay [10], in assay [11] and in assay [12] was “inactive” in each case. Besides, the Potency entry in assay [13] is “inactive”. The result in assay [14] was inactive.

Take `COc1ccccc1-c1cc(N(C)Cc2ccco2)ncn1`: the Potency is above 11.4 µM in assay [1]; above 46 µM in assay [5]; above 46 µM in assay [6]; 3.98 µM (active) in assay [16]; 28.2 µM (active) in assay [10]; 35.5 µM (active) in [11]. Besides, the figures for the activity change, negative = inhibition in [2] and in assay [15] were 28.4% and -15.8%, respectively. In addition, in assay [4], the activity, negative = inhibition was 5.75%. Further, the Potency entry in assay [7], in assay [8], in [12] and in [13] was “inactive” each time. Besides, in assay [14], the outcome was inactive.

With `COCCn1c(=O)c(CCc2ccccc2)nc2cnc(N3CCOCC3)nc21`, the Potency in assay [1] was above 11.4 µM; in assay [5], above 9.22 µM; in [6] it was above 46 µM. The activity change, negative = inhibition was -24.7% in [2] and -12.9% in assay [15]. In addition, the activity, negative = inhibition in [4] was -3.32%. The Potency result in assay [7], in assay [8], in [10], in assay [11], in assay [12] and in assay [13] was “inactive” throughout. Besides, the result in assay [14] was inactive.

`Cn1c(=O)c(-c2cc(F)cc(F)c2)nc2cnc(Nc3ccccc3)nc21`: the Potency in assay [1] was above 11.4 µM; in assay [5], above 9.22 µM; in [6], above 46 µM. In addition, the activity change, negative = inhibition is -3.31% in [2] and 6.94% in assay [15]. The activity, negative = inhibition in assay [4] was 4.13%. Besides, the Potency result in assay [7], in [8], in assay [10], in assay [11], in [12] and in assay [13] was “inactive” each time. The outcome in assay [14] was inactive.

With `COc1ccc(-c2nc3cnc(OC)nc3n(-c3ccccc3)c2=O)cc1`, the Potency in [1] is above 11.4 µM; in assay [5] it was above 9.22 µM; in assay [6], above 46 µM. Further, the activity change, negative = inhibition in assay [2] was -6.09%; in [15], 10.5%. For the same compound, the activity, negative = inhibition in assay [4] was -1.78%. Also, the Potency entry in [7], in [8], in assay [10], in assay [11], in assay [12] and in [13] was “inactive” throughout. The outcome in [14] was inactive.

On to `COc1ncc2nc(-c3ccccc3)c(=O)n(C3CC3)c2n1`, for which the figures for the Potency in assay [1], in assay [5] and in assay [6] were above 11.4 µM, above 9.22 µM and above 46 µM, respectively. The activity change, negative = inhibition in [2] was -10.7%; in assay [15], 7.49%. The activity, negative = inhibition in assay [4] is -13.4%. Also, the Potency result in assay [7], in [8], in [10], in assay [11], in assay [12] and in assay [13] was “inactive” in each case. Besides, the result in [14] was inactive.
